Assay outcomes from PubChem.
Pf apPOL inh: Pf-apPOL DNA polymerase inhibition | Recombinant Pf-apPOL, molecular beacon fluorescence, 1.5 h | inhibition, % at 10 µM | 0.25% of 210,000 active | AID 1794808
mHTT-CaM PPI inh: inhibitors of human mutant huntingtin-calmodulin interaction; P42858; 3.6% of 190,000 active; AlphaScreen His-mHTT/GST-CaM binding, luminescence; inhibition, % at 15 µM; AID 1671202;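 further: 0% = both proteins with DMSO and 100% = one protein alone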
Starred values were filed as active, the others as inactive; · = no result given; + = active, no number. Most compounds without a hit are left out; they make up all but 3.5% or so of the library. No stated cut-off is given here; in the data, active means inhibition above about 50%; inactive means the rest.

SMILES	Pf apPOL inh	mHTT-CaM PPI inh
c1ccc(C2Oc3ccccc3C3CC(c4cccs4)=NN32)cc1 (stereo not drawn)	5	35
CN(CC(=O)N1CCc2ccccc21)S(=O)(=O)c1ccc2[nH]c3c(c2c1)CCCC3	-2	5
CCn1cc2c3c(cccc31)CN(C(=O)Nc1ccccc1OC)CC2	-1	29
O=C(NCc1ccc(Cl)cc1)c1ccc(N2CC3CC(C2)c2cccc(=O)n2C3)c([N+](=O)[O-])c1 (stereo not drawn)	-8	59*
O=C1/C(=C/c2cccnc2)CN(Cc2ccccc2)C/C1=C\c1cccnc1	-6	14
O=S(=O)(Nc1ccccc1)c1ccc2[nH]c3c(c2c1)CCCCC3	-6	100*
COc1ccc(Br)cc1C1Nc2ccc3ncccc3c2C2=C1C(=O)CC(C)(C)C2 (stereo not drawn)	6	53*
CCOc1ccccc1NC(=O)c1c(NCc2cccnc2)sc2c1CCC(C)C2 (stereo not drawn)	-18	25
CCn1c(=O)c2c(ncn2C(C)C)n(-c2ccccc2C)c1=O	-9	1
O=[N+]([O-])c1ccc(NN=Cc2ccccc2)c([N+](=O)[O-])c1	-5	·
COc1ccc(NCN2C(=O)S/C(=C\c3ccc4c(c3)OCO4)C2=O)cc1Cl	-2	27
COc1ccc(C2c3c(n(C)c(=O)n(C)c3=O)N=C3c4ccccc4C(=O)C32)cc1 (stereo not drawn)	9	4
CC1=NN(c2cccc(Cl)c2)C(=O)/C1=C/c1ccc(-c2cc([N+](=O)[O-])ccc2O)o1	-3	92*
CN(C)/C=C1\N=C(c2ccccc2)c2cc(Cl)ccc2N(C)C1=O	3	51*
COc1ccc(-c2ccc([C@H]3[C@@H]4C=CCC[C@@]4(C)C(=O)N3Cc3ccccc3)c(F)c2)cc1	-3	17
Cc1cc(C2CCCN2Cc2cc(Br)ccc2O)no1 (stereo not drawn)	-6	62*
Brc1ccccc1-c1nnc2n1N=C(c1ccccc1)CS2	-4	31
CC(=O)N1CCc2[nH]c3ccc(C(=O)NCc4ccc(N5CCN(C)CC5)cc4)cc3c2C1	-2	21
CCOC(=O)N1CCc2nn(CC(=O)NCc3ccc(Cl)cc3)c(=O)cc2C1	-3	30
COc1cc(OC)cc(C(=O)n2nnc3ccccc32)c1	-2	1
CCN(CC)c1ccc(/C=C(\C#N)c2[nH]nc(N)c2C#N)c(OC)c1	0	60*
CCc1nnc(NC(=O)c2cc(OC)c(OC)c(OC)c2)s1	1	1
CC1(C(=O)NCc2ccccc2)CCCN(C(=O)c2ccc(F)cc2)C1 (stereo not drawn)	0	-9
N#CCc1nc(-c2ccccn2)n[nH]1	-25	·
CCOc1ccc(CN2CCc3nc(N4CCCC4)ncc3C2)cc1OCC	3	0
SMILES	Pf apPOL inh	mHTT-CaM PPI inh
O=C1CCC(=O)N1c1ccc(Nc2ccc3c(c2)CCC3)c([N+](=O)[O-])c1	-14	74*
COc1cccc(N(CC(=O)Nc2cccc(C(C)=O)c2)S(=O)(=O)c2ccccc2)c1	-4	-4
COc1ccc(NC(NC(=O)c2cc([N+](=O)[O-])cc([N+](=O)[O-])c2)C(Cl)(Cl)Cl)cc1 (stereo not drawn)	-6	69*
O=c1oc2ccc(Br)cc2cc1-c1nc2ccccc2[nH]1	83*	-5
OC(C=Nc1ccccc1)=CC=CNc1ccccc1	2	38
CC(=O)N1CCc2cn(CC(C)C)c3cccc(c23)C1	-2	44
C=CCN1C(=O)S/C(=C\c2ccc(N3CCOCC3)o2)C1=O	8	15
CCOc1cccc2cc(C(=O)Nc3nnc(-c4ccno4)o3)oc12	79*	14
Cn1c(SCC(=O)c2ccccc2)nnc1-c1ccc(NC(=O)c2ccccc2Cl)cc1	-5	16
COc1ccc(C(=O)NC(Nc2ccc([N+](=O)[O-])cc2)C(Cl)(Cl)Cl)cc1 (stereo not drawn)	2	48
CCN(C)c1ccc(/C=C2/C(=O)N(c3ccc(C)c(C)c3)N=C2C)cc1	0	58*
COc1ccc(OC)c(CNc2sc3c(c2C(=O)Nc2ccccc2OC)CCC3)c1	4	82*
COc1ccc(C2C(C#N)=C(N)Oc3n[nH]c(C)c32)cc1CN1CCOCC1 (stereo not drawn)	4	-5
CCCCN1C(=O)c2cccc3c(NC(=O)c4cc(OC)c(OC)c(OC)c4)ccc1c23	-2	4
CN(C)c1ccc(NC(=O)c2ccc(Cn3cc([N+](=O)[O-])cn3)cc2)cc1	-4	75*
COc1ccc(C2=CC(c3ccccc3)n3nc(CCCO)nc3N2)cc1 (stereo not drawn)	-18	17
Cc1ccc2c(c1)NC(=O)C(CC(=O)N1CCN(c3cccc(C)c3C)CC1)CO2 (stereo not drawn)	-3	10
CC(C)CCN1CC(=O)N(Cc2ccc3c(c2)OCO3)C(c2cccs2)C1=O (stereo not drawn)	-3	-1
CC1CCc2cc(F)cc3c(O)c(C(=O)NCCCN(C)C)c(=O)n1c23 (stereo not drawn)	-66	99*
CS(=O)(=O)N1CCN(c2ccc([N+](=O)[O-])c(NCCOc3ccc(Cl)cc3)c2)CC1	-11	15
Cc1cc2[nH]c(C(=O)Nc3cccc(F)c3C)c(CN3CCOCC3)c2s1	11	12
O=C1N(Cc2ccccc2F)c2ccccc2C12OCCCO2	-7	-28
COc1ccc(OC)c(/C=C(\C#N)c2[nH]nc(N)c2C#N)c1	-64	61*
Nc1ccc(-c2nc3ccc(C(=O)c4ccc5nc(-c6ccc(N)cc6)[nH]c5c4)cc3[nH]2)cc1	-7	11
COc1ccc(OC)c(NC(=O)c2c(C)nc3ccccn23)c1	-1	11
SMILES	Pf apPOL inh	mHTT-CaM PPI inh
CCn1cnc2ccc(-c3noc(Cc4c[nH]c5ccccc45)n3)cc21	-5	99*
Cc1ccc(F)cc1S(=O)(=O)N1CCC2(C1)C(=O)Nc1ccccc12 (stereo not drawn)	1	8
Cc1ccc(Cl)cc1N1CCN(c2ncnc3c2nc2n3CCCCC2)CC1	-5	99*
COc1ccc(CC(=O)Nc2ccc3ncnc(N4CCCCC4)c3c2)cc1Cl	1	55*
COCCOc1nc(-c2ccc(Br)cc2)nc2ccccc12	-5	-21
CCOc1cccc(CN2CCCC2c2cc(C(C)C)no2)c1O (stereo not drawn)	0	11
O=C(NCc1ccccc1Br)c1ccc2c(c1)NC(=O)C1CCCCN21 (stereo not drawn)	-2	20
O=C(O)c1cc(-n2cccc2)ccc1Cl	18	72*
COc1ccccc1-c1nnc(NC(=O)C2CC(=O)N(c3ccc(F)cc3)C2)o1 (stereo not drawn)	2	22
COCOCCn1cc(CN2CCS(=O)(=O)N(Cc3ccc(-c4ccc(Cl)c(Cl)c4)cc3)C(C)C2=O)nn1 (stereo not drawn)	-6	99*
CCS(=O)(=O)N1CCCC(c2nc(CNC(=O)C3CC3)cs2)C1 (stereo not drawn)	-7	-10
Cc1cccc(NC(c2cccc(O)c2)c2ccc3ccc(C)nc3c2O)n1 (stereo not drawn)	-12	89*
COc1ccc(CNC(=O)c2cc3c(s2)CCN(C(=O)c2ccccc2)C3)c(OC)c1	-6	16
O=C(/C=C/c1ccco1)c1ccc(NC(=O)c2ccco2)cc1	-2	93*
CCC(C)c1ccccc1OCC(O)CNC(C)(C)C(C)(C)C (stereo not drawn)	-6	100*
O=C(c1csc(-c2ccc(N3CCCC3)nc2)n1)N1CCCC1	3	-8
Cn1ncc(N2CCCC(C(=O)NCc3cccs3)C2)cc1=O (stereo not drawn)	-7	0
CCOc1ccccc1NC(=O)c1nn(-c2ccc(OC)cc2)c(=O)c2ccccc12	-7	-10
Cc1ccc(Nc2nc(-c3ccccc3)cs2)cc1	-9	64*
COc1ccccc1C(=O)N1CCN(C(=O)C(c2ccccc2)c2ccccc2)CC1	-10	21
